The text below walks through data of PubChem BioAssay (EPA / NIEHS).

Some structures have more than one record in an assay (separate samples or runs), and their calls can disagree. Activity calls are given as the source filed them. Rule for the calls: active = hit-call score of the fitted dose curve at least 0.9, where 1 is the maximum; inactive = score below 0.9.

The nature of test [1]: ATG_CRE_CIS: Attagene CIS-FACTORIAL HepG2 Assay for human cAMP Responsive Element (CRE) binding protein 3 (AID 2282926). The conditions noted are these: HepG2 CRE cis-reporter, Attagene multiplexed mRNA; actives raise or lower the signal. Put shortly: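 Induced reporter mRNA from a CRE cis element, measured in HepG2 among many multiplexed units at 24 h. Detection used RT-PCR plus capillary electrophoresis of fluorescent fragments; DMSO served as negative control.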

The target in test [2] is CCAAT/enhancer-binding protein beta (Homo sapiens) (UniProt P17676). The test can be described thus: ATG_C_EBP_CIS: Attagene CIS-FACTORIAL HepG2 Assay for human CCAAT/Enhancer Binding Protein (C/EBP) beta (AID 2282927). The conditions noted are these: HepG2 Attagene cis-factorial transcription factor reporter; actives raise or lower the signal. The procedure, abridged: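 Following a 24 h incubation with test chemical, transfected HepG2 cells yielded RNA whose reporter transcripts were quantified by RT-PCR and fluorescent capillary electrophoresis, with DMSO serving as baseline for bidirectional fitting.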
Chain of CCAAT/enhancer-binding protein beta (Homo sapiens) (P17676 whole entry, looked up): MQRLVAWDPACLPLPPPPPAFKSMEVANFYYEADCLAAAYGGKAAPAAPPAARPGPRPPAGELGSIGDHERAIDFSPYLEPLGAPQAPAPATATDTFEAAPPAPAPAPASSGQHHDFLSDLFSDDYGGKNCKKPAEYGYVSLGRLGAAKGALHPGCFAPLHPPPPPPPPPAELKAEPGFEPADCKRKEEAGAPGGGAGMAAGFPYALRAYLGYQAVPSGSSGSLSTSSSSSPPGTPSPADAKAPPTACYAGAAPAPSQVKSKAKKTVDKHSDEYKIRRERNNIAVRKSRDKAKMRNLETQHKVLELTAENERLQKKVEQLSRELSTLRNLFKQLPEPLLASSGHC

Test [3] is described as follows: ATG_CMV_CIS: Attagene CIS-FACTORIAL HepG2 Assay for human CMV (Internal Marker) (AID 2282928).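 Note: endpoint acts as a background internal control marker rather than a target.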 The conditions noted are these: HepG2 CMV promoter reporter, transcription factor profiling; actives raise or lower the signal. Put shortly: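 Readout: fluorescent reporter cDNA fragments separated by capillary electrophoresis after RT-PCR and HpaI cut. Cells: HepG2 carrying transfected cis-promoter reporter constructs, dosed 24 h. Endpoint serves as background internal-marker control, fit bidirectionally versus DMSO.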

The nature of test [4]: ATG_DR4_LXR_CIS: Attagene CIS-FACTORIAL HepG2 Assay for human Liver X Receptor (LXR), DR4 submotif (AID 2282929). The conditions noted are these: HepG2 Attagene DR4 cis-reporter, mRNA transcription; actives raise or lower the signal. Put shortly: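 Transiently transfected HepG2 liver cells; cis-regulated reporters; 24 h dosing. RT-PCR plus CE read-out of reporter mRNA. DMSO baseline, bidirectional curve fitting.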

In test [5] the target is Aryl hydrocarbon receptor (Homo sapiens) (UniProt P35869). The test can be described thus: ATG_Ahr_CIS: Attagene CIS-FACTORIAL HepG2 Assay for human Aryl Hydrocarbon Receptor (Ahr) (AID 2282930). The conditions noted are these: HepG2 AhR cis-factorial reporter transcription; actives raise or lower the signal. The procedure, abridged:
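Values derive from bidirectional fitting against DMSO negative control. Underlying signal: cis-element reporter mRNA in transiently transfected HepG2, harvested 24 h post-dose and measured by RT-PCR plus capillary electrophoresis.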

Test [6] in a line: ATG_AP_1_CIS: Attagene CIS-FACTORIAL HepG2 Assay for human Activator Protein 1 (AP-1) (AID 2282931). The conditions noted are these: HepG2 Attagene cis-factorial AP-1 reporter mRNA; actives raise or lower the signal. The procedure, abridged:
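We transfected HepG2 cells transiently with a set of cis-regulated reporter transcription units, dosed them for 24 h, and quantified reporter mRNA via RT-PCR and capillary electrophoresis, scoring gain or loss of signal relative to DMSO.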

The nature of test [7]: ATG_AP_2_CIS: Attagene CIS-FACTORIAL HepG2 Assay for human Activator Protein 2 (AP-2) (AID 2282932). The conditions noted are these: HepG2 AP-2 cis-reporter, Attagene transcription factor profiling; actives raise or lower the signal. Put shortly: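 Cells (HepG2) transfected with promoter-driven reporter constructs, treated 24 h. Total RNA reverse-transcribed, reporter cDNA PCR-amplified, FAM-labelled by primer extension, digested, resolved by capillary electrophoresis. Activity fitted both directions versus DMSO.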

Test [8] is described as follows: ATG_BRE_CIS: Attagene CIS-FACTORIAL HepG2 Assay for human Bone Morphogenetic Protein (BMP) Response Element (BRE) (AID 2282933). Conditions: HepG2 BMP response element reporter, Attagene transcription factor profiling; actives raise or lower the signal. The procedure, abridged:
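HepG2 cells transiently transfected with multiplexed cis-element reporter units were dosed with chemical for 24 h. Reporter mRNA was measured by RT-PCR with fluorescent labelling, HpaI digestion and capillary electrophoresis; bidirectional fitting relative to DMSO.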

Test [9] addresses Retinoic acid receptor alpha (Homo sapiens) (UniProt P10276). The test is described as follows: ATG_DR5_RAR_CIS: Attagene CIS-FACTORIAL HepG2 Assay for human Retinoic Acid Receptor Alpha (RARE), DR5 submotif (AID 2282934).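 For AC50: reporter responds to endogenous RAR alpha beta and gamma in HepG2 not RARA alone.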 The conditions noted are these: HepG2 Attagene cis-factorial RARE DR5 reporter, mRNA; actives raise or lower the signal. Put shortly:
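Endpoint fitted in both directions relative to DMSO as negative control. It reflects DR5 cis-element reporter mRNA induction in transiently transfected HepG2 cells, measured 24 h after dosing through RT-PCR and fluorescent capillary electrophoresis.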

A short description of test [10]: APR_HepG2_NuclearSize_72hr: Apredica 72-hour HepG2 Assay for Nuclear Size (AID 2282925). Conditions: high-content imaging, actives raise or lower the signal. The procedure, abridged:
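Compounds (0.39–200 uM, final DMSO 0.5%) were applied to HepG2 for 72 hr. Cells were then formaldehyde-fixed, permeabilized and labelled with Hoechst 33342. Nuclear diameter was quantified from six images per well.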

Chain of Aryl hydrocarbon receptor (Homo sapiens) (P35869 whole entry, looked up): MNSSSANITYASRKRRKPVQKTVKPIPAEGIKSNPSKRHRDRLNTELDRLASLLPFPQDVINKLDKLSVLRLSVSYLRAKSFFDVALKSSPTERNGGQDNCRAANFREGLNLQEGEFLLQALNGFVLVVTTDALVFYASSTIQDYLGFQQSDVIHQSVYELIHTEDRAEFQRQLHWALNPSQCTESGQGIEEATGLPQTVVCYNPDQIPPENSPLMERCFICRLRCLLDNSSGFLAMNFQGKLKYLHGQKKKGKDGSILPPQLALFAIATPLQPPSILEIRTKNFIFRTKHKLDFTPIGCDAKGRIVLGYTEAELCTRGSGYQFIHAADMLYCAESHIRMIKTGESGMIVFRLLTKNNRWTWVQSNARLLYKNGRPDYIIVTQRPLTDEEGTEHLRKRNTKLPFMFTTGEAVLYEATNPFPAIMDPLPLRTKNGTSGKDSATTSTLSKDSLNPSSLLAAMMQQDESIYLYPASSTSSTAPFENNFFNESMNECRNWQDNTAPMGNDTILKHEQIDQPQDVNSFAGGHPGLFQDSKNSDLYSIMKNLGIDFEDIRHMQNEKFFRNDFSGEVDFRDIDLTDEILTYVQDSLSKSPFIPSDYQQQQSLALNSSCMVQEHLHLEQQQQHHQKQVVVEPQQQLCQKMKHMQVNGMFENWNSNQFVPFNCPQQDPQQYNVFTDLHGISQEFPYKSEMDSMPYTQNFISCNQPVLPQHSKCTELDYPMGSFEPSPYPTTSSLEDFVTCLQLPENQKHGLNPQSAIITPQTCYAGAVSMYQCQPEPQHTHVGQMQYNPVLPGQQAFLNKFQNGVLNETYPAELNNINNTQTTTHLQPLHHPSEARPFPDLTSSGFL
Chain of Retinoic acid receptor alpha (Homo sapiens) (P10276 whole entry, looked up): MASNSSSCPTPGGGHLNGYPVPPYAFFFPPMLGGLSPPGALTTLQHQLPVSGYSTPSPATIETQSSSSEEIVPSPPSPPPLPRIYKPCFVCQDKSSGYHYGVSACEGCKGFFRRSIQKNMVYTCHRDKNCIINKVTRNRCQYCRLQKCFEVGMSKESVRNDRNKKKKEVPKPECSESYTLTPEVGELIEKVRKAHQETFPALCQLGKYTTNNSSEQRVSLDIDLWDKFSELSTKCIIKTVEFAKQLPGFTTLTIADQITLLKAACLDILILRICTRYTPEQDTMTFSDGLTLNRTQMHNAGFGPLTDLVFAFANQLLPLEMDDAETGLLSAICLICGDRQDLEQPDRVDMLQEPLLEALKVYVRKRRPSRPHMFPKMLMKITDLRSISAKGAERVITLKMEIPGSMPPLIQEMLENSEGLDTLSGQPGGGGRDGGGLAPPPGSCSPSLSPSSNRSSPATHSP

Regarding `CCOP(=O)(O)C(N)=O`, the result in [1], in test [2], in test [3], in test [4], in test [5] and in test [6] was inactive. Moreover, the compound was called inactive in [7], in test [8] and in [9].

As for `Nc1ccc([N+](=O)[O-])cc1Cl`, the result in [1], in test [2], in test [3], in test [4], in [5] and in [6] was inactive. Besides, the result in test [7], in test [8] and in test [9] was inactive.

With `C=CC(=O)OCC(CC)(COC(=O)C=C)COC(=O)C=C`, the compound was classed as inactive in test [1], in test [2], in [7], in test [8] and in test [9]. Also, the AC50 in test [3] is 12.1 µM (active); in test [4] it was 16.8 µM (active); in [5] it was 35.9 µM (active); in [6], 113 µM (active).

In the case of `CC(Cl)CN(C)C` (configuration not stated), the result in test [1], in test [2], in test [3], in test [4], in test [5] and in test [6] was inactive. For the same compound, the outcome in [8] and in test [9] was inactive.

In the case of `O=c1[nH]c2ccccc2c(=O)o1`, the outcome in [1], in [2], in test [3], in [4], in [6] and in test [7] was inactive. For the same compound, the compound was called inactive in test [8] and in test [9]. For the same compound, in [5], the AC50 is 89.5 µM (active).

`OCC(F)(F)OC(F)(F)C(F)(F)OC(F)(F)CO`: the call in test [1], in test [2], in test [3], in test [4], in test [5] and in test [6] was inactive. For the same compound, the outcome in test [7], in test [8] and in test [9] was inactive.

Regarding `O=S1(=O)OCC2C(CO1)C1(Cl)C(Cl)=C(Cl)C2(Cl)C1(Cl)Cl` (configuration not stated), the AC50 is 171 µM (active) in test [1], 8.33 µM (active) in test [4], 2.9 µM (active) in test [5] and 171 µM (active) in test [9]. The result in test [2], in test [3], in [6], in [7] and in [8] was inactive.

In the case of `N#Cc1ccc(O)cc1`, the compound was called inactive in [1], in [2], in test [3], in test [4], in test [5] and in [6]. Also, the call in [7], in test [8] and in [9] was inactive.

Take `CCCCN(CC)C(=O)SCCC`: the outcome in test [1], in test [2], in test [3], in test [4], in test [5] and in test [6] was inactive. Moreover, the call in [8] and in test [9] was inactive.

For `Clc1ccc(Oc2ccccc2)cc1`, the call in test [1], in [2], in test [3], in test [4], in test [5] and in [6] was inactive. Moreover, the outcome in [8] and in test [9] was inactive.

Consider `COCCOCCO`, for which the compound was classed as inactive in test [10], in test [1], in test [2], in test [4], in [5] and in [6]. For the same compound, the outcome in [8] and in [9] was inactive.

In the case of `ClC(Cl)c1ccccc1`, the call in test [10], in test [1], in test [2], in test [4], in [5] and in test [6] was inactive. Besides, the call in test [8] and in test [9] was inactive.

With `CC(O)C#N` (configuration not stated), the outcome in test [1], in test [2], in [3], in test [4], in test [5] and in test [6] was inactive. Further, the result in test [7], in [8] and in [9] was inactive.

In the case of `ClC(Cl)=C(c1ccc(Cl)cc1)c1ccccc1Cl`, the compound was called inactive in test [1], in test [2] and in test [8]. Besides, the AC50 in test [3] was 36.5 µM (active); in test [4], 27.3 µM (active); in test [5], 27.2 µM (active); in test [6], 57.5 µM (active); in [9] it was 27 µM (active).

With `COC(=O)C(F)(F)C(F)(F)OC(F)(C(F)(F)F)C(F)(F)OC(F)=C(F)F` (configuration not stated), the call in test [1], in test [2], in test [3], in test [4], in test [5] and in test [6] was inactive. Further, the call in [7], in test [8] and in test [9] was inactive. The AC50 in test [4] was 20.2 µM (active); in test [6] it was 9.89 µM (active).

`Cc1cc(C)c(C(=O)P(=O)(c2ccccc2)c2ccccc2)c(C)c1`: the result in test [1], in [2], in [3], in test [5], in test [6] and in test [8] was inactive. The call in test [9] was inactive. The results for the AC50 in test [4] and in test [7] were 11.5 µM (active) and 59.3 µM (active), respectively.

Take `N#C/C=C/c1ccccc1`: the outcome in test [1], in test [2], in test [3], in test [4], in [5] and in [6] was inactive. Further, the outcome in [8] and in [9] was inactive.

For `CC(O)C(F)(F)C(F)(F)F` (configuration not stated), the result in test [1], in test [2], in test [3], in test [4], in test [5] and in test [6] was inactive. The result in test [7], in [8] and in [9] was inactive.

As for `N#Cc1c(-c2ccc(Cl)cc2)[nH]c(C(F)(F)F)c1Br`, the AC50 in test [1] is 0.019 µM (active); in test [2] it was 0.0342 µM (active); in test [3] it was 3.01 µM (active); in test [5], 0.0823 µM (active); in [6], 0.0823 µM (active); in test [8] it was 8.08 µM (active). For the same compound, the result in [4], in test [7] and in test [9] was inactive.

Regarding `CC1=C(C(=O)Nc2ccccc2)S(=O)(=O)CCO1`, the compound was classed as inactive in test [1], in test [2], in test [5] and in test [9]. Moreover, the AC50 in test [3] was 45.4 µM (active); in test [4], 44.3 µM (active); in test [6], 66.8 µM (active); in test [7] it was 18.1 µM (active); in test [8], 6.73 µM (active).

For the compound `Cc1ccc2c(c1N)C(=O)c1ccccc1C2=O`, the compound was classed as inactive in test [1], in [2], in test [3], in test [4], in test [7] and in test [8]. Further, the call in test [9] was inactive. The AC50 in test [5] was 4.15 µM (active); in test [6] it was 150 µM (active).

As for `CCOP(=S)(NC(C)C)Oc1ccccc1C(=O)OC(C)C` (configuration not stated), the compound was classed as inactive in test [1], in [2], in test [3], in [5], in test [6] and in test [7]. Further, the outcome in test [8] and in test [9] was inactive. Also, the AC50 in test [4] was 26.5 µM (active).

Regarding `CC(C)(C)c1ccccc1OP(=O)(Oc1ccccc1)Oc1ccccc1`, the result in test [1], in [5], in test [7], in [8] and in [9] was inactive. For the same compound, the AC50 in test [2] is 14.8 µM (active); in test [3], 100 µM (active); in [4], 27.1 µM (active); in test [6], 116 µM (active).

With `CC(C)(C)N(NC(=O)c1ccc(Cl)cc1)C(=O)c1ccccc1`, the compound was called inactive in [1], in [2], in test [3], in [4], in [5] and in [6]. For the same compound, the result in [8] and in test [9] was inactive.

Take `FC(F)(F)c1ccc(Cl)cc1`: the result in [1], in test [2], in [3], in test [4], in [5] and in test [6] was inactive. For the same compound, the call in test [7], in test [8] and in test [9] was inactive.

In the case of `CNC(=O)Oc1ccc(N(C)C)c(C)c1`, the compound was called inactive in test [1], in test [2], in [3], in test [4], in test [5] and in test [6]. For the same compound, the result in test [8] and in [9] was inactive.

As usually defined, the AC50 is the midpoint of the concentration-response curve, whichever way the signal moves.
